Data published in PubChem BioAssay (NCATS).
Records with an inconclusive call do not appear. A call without a number means that no potency is given here. Values without a mark were called inactive. Activity calls are given as the source filed them. Calls come from the whole dose curve; as a rule, active = well fitted inhibition curve with a large enough effect; inconclusive = small, poorly fitted or top-dose-only effect; inactive = flat fitted curve, though single readings scatter.

Key:
CP185 = experiment: qHTS profiling for inhibitors of Plasmodium falciparum proliferation (AID 504749); note: nearly all actives have a fitted effect of over 60% in size; settings: P. falciparum in erythrocytes, SYBR Green DNA, 72 h; series mostly up to 28.7 µM
Summary of the method: (§1)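 Three-day growth assay of blood-stage parasites in erythrocytes (0.3% parasitemia, 2.5% hematocrit) at 37 C, 5% CO2, quantified by SYBR Green DNA staining after overnight detergent lysis.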

CP201 = experiment: as above; settings: P. falciparum in erythrocytes, SYBR Green DNA, 72 h; series mostly up to 28.7 µM
Summary of the method: as §1

CP211 = experiment: as above; settings: P. falciparum in erythrocytes, SYBR Green DNA, 72 h; series mostly up to 28.7 µM
Summary of the method: as §1

CP215 = experiment: as above; settings: P. falciparum in erythrocytes, SYBR Green DNA, 72 h; series mostly up to 28.7 µM
Summary of the method: as §1

[1] = as above; settings: P. falciparum in erythrocytes, SYBR Green DNA, 72 h
Summary of the method: as §1

3D7 = experiment: as above; settings: P. falciparum in erythrocytes, SYBR Green DNA, 72 h; series mostly up to 28.7 µM
Summary of the method: as §1

AA1029 = experiment: as above; settings: P. falciparum in erythrocytes, SYBR Green DNA, 72 h; series mostly up to 28.7 µM
Summary of the method: as §1

AS120 = experiment: as above; settings: P. falciparum in erythrocytes, SYBR Green DNA, 72 h; series mostly up to 28.7 µM
Summary of the method: as §1

ATS189 = experiment: as above; settings: P. falciparum in erythrocytes, SYBR Green DNA, 72 h; series mostly up to 28.7 µM
Summary of the method: as §1

ATS95 = experiment: as above; settings: P. falciparum in erythrocytes, SYBR Green DNA, 72 h; series mostly up to 28.7 µM
Summary of the method: as §1

C2A = experiment: as above; settings: P. falciparum in erythrocytes, SYBR Green DNA, 72 h; series mostly up to 28.7 µM
Summary of the method: as §1

CP191 = experiment: as above; settings: P. falciparum in erythrocytes, SYBR Green DNA, 72 h; series mostly up to 28.7 µM
Summary of the method: as §1

CP192 = experiment: as above; settings: P. falciparum in erythrocytes, SYBR Green DNA, 72 h; series mostly up to 28.7 µM
Summary of the method: as §1

CP194 = experiment: as above; settings: P. falciparum in erythrocytes, SYBR Green DNA, 72 h; series mostly up to 28.7 µM
Summary of the method: as §1

CP217 = experiment: as above; settings: P. falciparum in erythrocytes, SYBR Green DNA, 72 h; series mostly up to 28.7 µM
Summary of the method: as §1

7G8 = experiment: as above; settings: P. falciparum in erythrocytes, SYBR Green DNA, 72 h; series mostly up to 28.7 µM
Summary of the method: as §1

CP203 = experiment: as above; settings: P. falciparum in erythrocytes, SYBR Green DNA, 72 h; series mostly up to 28.7 µM
Summary of the method: as §1

[2] = at 28.7 µM (top of the series), parasite line A
[3] = at 28.7 µM (top of the series), parasite line B
Potency is the fitted concentration of half-maximal effect.

| SMILES | Potency (CP185) | Potency (CP201) | Potency (CP211) | Potency (CP215) | activity, negative = inhibition [1, 2] | activity, negative = inhibition [1, 3] | Potency (3D7) | Potency (AA1029) | Potency (AS120) | Potency (ATS189) | Potency (ATS95) | Potency (C2A) | Potency (CP191) | Potency (CP192) | Potency (CP194) | Potency (CP217) | Potency (7G8) | Potency ([1]; parasite line A) | Potency (CP203) | activity, negative = inhibition ([1]; at 12.8 µM (top of the series), parasite line A) |
| --- | --- | --- | --- | --- | --- | --- | --- | --- | --- | --- | --- | --- | --- | --- | --- | --- | --- | --- | --- | --- |
| CC(C)[N+](C)(CCOC(=O)C1c2ccccc2Oc2ccccc21)C(C)C | inactive | inactive | inactive | inactive |  |  |  |  |  |  |  |  |  |  |  |  |  |  |  |  |
| CCN(CC)CC(=O)Nc1c(C)cccc1C | inactive | inactive | inactive | inactive | 7.16% | 15.8% | inactive | inactive | inactive | inactive | inactive | inactive | inactive | inactive | inactive | inactive |  |  |  |  |
| COCCCC/C(=N\OCCN)c1ccc(C(F)(F)F)cc1 |  |  |  |  | -21.1% |  | inactive |  |  | inactive |  |  |  |  |  |  | 10 µM (active) |  |  |  |
| CCOC(=O)C1=C(C)NC(C)=C(C(=O)OC)C1c1cccc(Cl)c1Cl (centres undefined) | inactive | inactive | inactive |  | -7.27% | -5.02% | inactive | inactive | inactive | inactive | inactive | inactive | inactive | inactive |  | inactive |  |  |  |  |
| CC1=C(C)C(=O)C(CCCCC#CCCCC#CCO)=C(C)C1=O |  |  |  | 15.1 µM (active) |  |  | 12.6 µM (active) |  | 6.31 µM (active) |  |  | 10 µM (active) |  |  | 19 µM (active) | 10 µM (active) | 2.51 µM (active) | 11.2 µM (active) |  |  |
| CN(C)CCN(Cc1cccs1)c1ccccn1 |  |  |  |  | 5.46% | 6.28% | inactive | 10 µM (active) | 12.6 µM (active) |  |  |  | inactive |  |  |  |  |  |  |  |
| C[n+]1cc2c3c(ccc2c2ccc4cc5c(cc4c21)OCO5)OCO3 | inactive | inactive | inactive | inactive | -18.2% | -15.2% |  | inactive | inactive |  | inactive | inactive |  | inactive | inactive |  |  |  |  |  |
| CCCCNc1c(C(=O)OCC)c(C)nc2c1cnn2CC | inactive | inactive | inactive | inactive | 2.9% | -6.97% | inactive | inactive |  | inactive | inactive | inactive | inactive | inactive | inactive | inactive |  |  | inactive |  |
| c1cc(CN2CCCCC2)cc(OCCCNc2nc3ccccc3s2)c1 |  |  |  |  |  |  |  |  | 5.01 µM (active) |  | 7.94 µM (active) |  |  |  |  |  | 6.31 µM (active) |  |  |  |
| Nc1nc(N)c2nc(-c3ccccc3)c(N)nc2n1 | inactive | inactive | inactive | inactive |  | 5.12% | 7.08 µM (active) | inactive | inactive | inactive | inactive | inactive | inactive | inactive | inactive | inactive |  | 2 µM (active) |  |  |
| NC(N)=N/N=C/c1c(Cl)cccc1Cl |  |  |  |  |  |  | inactive |  | inactive |  |  |  |  |  |  |  | 11.2 µM (active) |  |  |  |
| NC(Cc1ccc(Cl)cc1)C(=O)O (centres undefined) | inactive | inactive | inactive | inactive | 17.3% | 7.34% | inactive | inactive | inactive | inactive | inactive | inactive | inactive | inactive | inactive | inactive |  |  |  |  |
| COCCOC(=O)C1=C(C)NC(C)=C(C(=O)OC(C)C)C1c1cccc([N+](=O)[O-])c1 (centres undefined) |  |  |  |  |  |  |  |  | 7.94 µM (active) |  |  | inactive |  |  |  |  | 11.2 µM (active) |  | 12 µM (active) |  |
| CC(C)NNC(=O)c1ccncc1 | inactive | inactive | inactive | inactive | -11.8% |  | inactive | 7.94 µM (active) | inactive | inactive |  | inactive | 4.47 µM (active) | inactive | inactive |  | inactive |  | inactive |  |
| O=C1CC2(CCCC2)CC(=O)N1CCCCN1CCN(c2ncccn2)CC1 | inactive | inactive | inactive | inactive | 11.6% | 9.29% | inactive | inactive | inactive | inactive | inactive | inactive | inactive | inactive | inactive | inactive |  |  | inactive |  |
| CCN(CC)CCOCCOC(=O)C1(c2ccccc2)CCCC1 | inactive | inactive | inactive | 15.1 µM (active) |  |  |  | inactive | 12.6 µM (active) | 7.08 µM (active) | 11.2 µM (active) |  | 7.94 µM (active) | inactive |  | 11.2 µM (active) | 1.78 µM (active) |  |  |  |
| CCCCNc1ccc(C(=O)OCCN(C)C)cc1 | inactive |  |  | inactive |  |  | inactive | inactive | inactive |  | inactive | inactive | inactive | inactive |  | inactive | inactive |  |  | 20% |
| CCCC(C(=O)OCCN(CC)CC)(c1ccccc1)c1ccccc1 |  |  |  | 12 µM (active) |  |  | 10 µM (active) | 11.2 µM (active) |  |  |  |  |  | 9.53 µM (active) |  |  | 3.98 µM (active) |  | 12 µM (active) |  |
| CCCCCCCC/C=C\CCCCCCCC(=O)NCc1ccc(O)c(OC)c1 | 11.2 µM (active) | inactive | inactive | inactive |  |  |  |  |  | 8.91 µM (active) |  |  | 12.6 µM (active) | inactive | inactive |  |  | 7.08 µM (active) | inactive |  |
